A number with no mark means an inactive call.
system: Plasmodium falciparum NF54-HGL (transmission to Anopheles stephensi); test: percentage of barcode signal found in uninfected mosquitoes (transmission-blocking activity); higher = stronger blocking of transmission to mosquito, active = 80 or more; conditions: 10 µM; gametocyte preincubation time 24 h; readout time post-feed 8 days
Experimental: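 The mixture was fed to Anopheles stephensi in 96-well plates as blood meals tagged with DNA-barcoded Asaia bacteria. Eight days later, mosquitoes were classed infected or uninfected by luminescence (mean + 5 SD of unfed controls). Barcodes were quantified by Luminex MagPlex-TAG in the pooled uninfected and infected Asaia cultures, background-corrected, and the score is % of barcode signal in uninfected mosquitoes = 100*Iu/(Iu+Ii).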

| Compound | percentage of barcode signal found in uninfected mosquitoes |
| --- | --- |
| CC1=Nc2ccc(Cl)cc2C(O)(c2ccc(C)cc2)N1CCN1CCCCC1 (stereo not drawn) | 83.9% (active) |
| N#Cc1ccc(-c2cnc(N)c(-c3ccc(C(N)=O)cc3)n2)cc1 | 69.6% |
| COc1ccccc1CNC(=O)c1cc(C2CC2)nc2c1cnn2C(C)C | 62.8% |
| COc1ccc(C2=NN(C3CCCCCC3)C(=O)[C@@H]3CC=CC[C@H]23)cc1OCCCCOc1ccc(-c2nn[nH]n2)cc1 | 63.6% |
| CCCn1nnc(NC(=O)COc2ccc(C3CCCCC3)cc2)n1 | 3.33% |
| Cc1nc(-c2ccccn2)nc(N2CCC(Cc3ccccc3)C2)c1Cl (stereo not drawn) | 78% |
| CCOc1ccc(-c2nc(NC(=O)CS(=O)(=O)c3ccccc3)sc2C)cc1 | -3.11% |
| NCCCC(N)(C(=O)O)C(F)F (stereo not drawn) | 37.7% |
| Cc1cc(C)n2nc(C(=O)Nc3cc(C(F)(F)F)ccc3N3CCOCC3)nc2n1 | 29.6% |
| O=C1N(Cc2cc3ccccc3s2)CC2CN(Cc3ccccc3)CCN12 (stereo not drawn) | 58.1% |
| CCOc1ccc2cc(-c3nn(CC4CCN(C)CC4)c4ncnc(N)c34)ccc2c1 | -7.02% |
| COC(=O)c1c(NC(=O)c2cc3ccccc3oc2=O)sc2c1CCN(Cc1ccccc1)C2 | 49.1% |
| CC(C)C(NC(=O)Cc1cccc2ccccc12)C(=O)Nc1cccc(C#N)c1 (stereo not drawn) | 53.4% |
| CC(C)c1ncc(-c2ccncc2)c([C@H]2CC[C@H](CNC(=O)c3cccnc3)CC2)n1 | 31.4% |
| CN(C(=O)c1cc2c(-c3cncnc3)cccc2[nH]1)c1ccccc1 | 66.4% |
| COC(=O)c1c(NC(=O)c2c(F)c(F)c(F)c(F)c2F)sc2c1CCCCC2 | 13.7% |
| O=C(Nc1ccc(N2CCNCC2)cc1)c1ccn2ncc(-c3cccc(Cl)c3)c2n1 | 81.5% (active) |

same assay, conditions: 20 µM; gametocyte preincubation time 24 h; readout time post-feed 8 days

| Compound | percentage of barcode signal found in uninfected mosquitoes |
| --- | --- |
| Cc1cc(OCC(=O)NCc2ccccc2)c2cc(Br)ccc2n1 | 0.13% |
| CC(C)(C)C(=O)N(CCCCCCN1C[C@H](O)[C@@H](O)[C@H](O)[C@H]1CO)C1CCCCCC1 | 17% |
| CCC(C)NC(=O)c1ccc(NC(=O)C2(c3ccccc3)CCCC2)cc1 (stereo not drawn) | 47.5% |
| Cn1ccnc1CNCCS(=O)(=O)c1cccc(Nc2ccc(-c3cccc(F)c3)cn2)c1 | 0.967% |
| CN1CCN(S(=O)(=O)c2ccc(-c3ccc4c(Nc5ncc(Cl)cn5)ccnc4c3)cc2)CC1 | 50.8% |
| COc1ccc(CN2CCOc3ccc(C(C)(O)CN(C)C)cc3C2)cc1C (stereo not drawn) | 36.4% |
| CCc1nc2ccc(Cl)cn2c1C(=O)NCc1ccc(N2CCC(c3ccc(OC(F)(F)F)cc3)CC2)cc1 | 32% |
| Cc1cc(Cl)c(S(=O)(=O)N2CCCC2)cc1OCC(=O)NC1CCCCC1 | 1.74% |
| N#CCN(CCCCN1CCN(c2ccc(F)cc2)CC1)C(=O)OCc1ccccc1 | 36.5% |
| CS(=O)(=O)N1CCC(Cn2nc(Cc3cccc4ccccc34)c3c(N)ncnc32)CC1 | 28.2% |
| CCS(=O)(=O)N(Cc1ccco1)Cc1cc2ccc(C)cc2nc1O | -1.14% |
| CC(c1cc(Cl)cc(Cl)c1)N(C)c1ncc2c(N)nc(N)nc2n1 (stereo not drawn) | 0.441% |
| O=C(Nc1cccc(Cl)c1)c1cnc(N2CCN(c3ccncc3)CC2)c(Cl)c1 | 56% |
| O=C(C1CCN(c2nnc(-n3cccc3)s2)CC1)N1CCC(Cc2ccccc2)CC1 | 28.5% |
| COc1ccc(-c2cnc3cnc(-c4cccc(OC(C)C)c4)cn23)cc1 | -0.618% |
| CC(=O)Nc1ccc(-c2noc(CC3CCCN(Cc4cccc(F)c4C)C3)n2)cc1 (stereo not drawn) | 0.0253% |
| O=C(Nc1ccccc1-c1nc2c(C(=O)O)cccc2o1)c1ccccc1 | 27.2% |
| CCCCOC(=O)Nc1cc2nc(C3CCCCC3)[nH]c2cc1N1CCCC1 | 33.9% |
| c1ccc(-c2nc(NC3CCCCC3)cc(C3CC3)n2)nc1 | 99.2% (active) |
| NC(=O)c1cc(-c2ccsc2)ccc1OCCOc1ccccc1 | 12.1% |
| CCOc1ccc(OCC(=O)Nc2cc(C)cc(C)c2)cc1 | 17.5% |

Reference: the supplement of paper PMC8726507
